This is a sample that favours compounds with a hit; in the whole collection about 10% have one here.
Six1-Eya2 blk – qHTS Assay for Inhibitors of the Six1/Eya2 Interaction; Homeobox protein SIX1 (Homo sapiens) + Protein phosphatase EYA2 (Homo sapiens), …; AlphaScreen GST-Six1/His-Eya2 binding, biochemical; hits give low values; activity change, % (concentration not given with the values); actives 0.56% (n = 360,000); in the data active = activity change below about -65%; inconclusive = mostly about -30% to -63%; note: % is set by controls: 0 for no effect and ±100 for the full control effect
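AlphaScreen with GST-Six1 and His-Eya2 (5X mix: 250 nM and 500 nM), glutathione donor and nickel acceptor beads; buffer 50 mM Tris pH 8.0, 300 mM NaCl, 1 mM TCEP; 1 h at 37 C in the dark.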
G9a inh – qHTS Assay for Inhibitors of Histone Lysine Methyltransferase G9a; actives 8.8% (n = 350,000); AID 504332, 2011; G9a H3K9 monomethylation, AlphaScreen, 2 h; Potency, µM (doses to about 102 µM), inactives show at the top dose activity, negative = inhibition, usual class: inhibitors; note: potency is the fitted concentration of half-maximal effect; % is set by controls: 0 for no effect and ±100 for the full control effect; nearly all actives have a fitted effect of over 75% in size
Target sequence (Q96KQ7 913-1193 limits assumed): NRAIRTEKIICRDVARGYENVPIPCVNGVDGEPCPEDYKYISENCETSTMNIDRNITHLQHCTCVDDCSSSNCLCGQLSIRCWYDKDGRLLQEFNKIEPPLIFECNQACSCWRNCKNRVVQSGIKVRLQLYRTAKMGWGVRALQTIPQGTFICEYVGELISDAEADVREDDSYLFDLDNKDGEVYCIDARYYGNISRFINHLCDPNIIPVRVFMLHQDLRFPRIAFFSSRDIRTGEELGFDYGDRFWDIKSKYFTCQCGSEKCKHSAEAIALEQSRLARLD
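Enzyme 20 nM + cpd, 15 min RT; add b-H3K9 pep 500 nM / SAM 20 uM; 2 h RT; anti-H3K9me1 Ab 0.5 ug/mL + SA donor / anti-rabbit acceptor beads 20 ug/mL each, 10 min; AlphaScreen read.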
JMJD2A Tudor inh – qHTS Assay for Inhibitors of JMJD2A-Tudor Domain; actives 4.4% (n = 390,000); AID 504339, 2011; Potency, µM (doses to about 114 µM), for inactives: at the top dose activity change, negative = inhibition, actives largely listed as inhibitors; AlphaScreen JMJD2A-Tudor / H3K4me3 peptide binding; note: potency is the fitted concentration of half-maximal effect; % is set by controls: 0 for no effect and ±100 for the full control effect; nearly all actives have a fitted effect of over 50% in size
CtBP-E1A blk – qHTS Assay for Inhibitors of the CtBP/E1A Interaction; AlphaScreen GST-E1A/His-CtBP binding, 1536-well; hits give low values; activity change, % (test concentration not listed); actives 0.49% (n = 340,000); AID 651724, 2012; in the data active = activity change below about -65%; inconclusive = mostly about -30% to -63%; note: % is set by controls: 0 for no effect and ±100 for the full control effect
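In 5 uL wells, 23 nL compound meets equimolar GST-E1A and His-CtBP (5X stock 125 nM each) for 2 h, 37 °C. Beads (5X, 50 ug/mL) then 1 h, 37 °C, dark.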
HP1b binding inh – HTS for Inhibitors of HP1-beta Chromodomain Interactions with Methylated Histone Tails | AlphaScreen HP1-beta / biotin-H3K9me3 peptide binding | actives 0.56% (n = 390,000) | Chromobox protein homolog 1 (Homo sapiens), P83916 | Potency, µM (doses to about 114 µM), for inactives: at the highest dose activity change, negative = inhibition, most hits filed as inhibitors; note: potency is the fitted concentration of half-maximal effect; nearly all actives have a fitted effect of over 70% in size
Target sequence (P83916 whole entry, looked up): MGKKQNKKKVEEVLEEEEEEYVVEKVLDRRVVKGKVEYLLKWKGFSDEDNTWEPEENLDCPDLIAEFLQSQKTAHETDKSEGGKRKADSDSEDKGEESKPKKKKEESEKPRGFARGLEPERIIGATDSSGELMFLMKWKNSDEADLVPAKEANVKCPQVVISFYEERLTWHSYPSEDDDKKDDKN
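HP1-beta protein (50 nM final) preincubated 30 min at room temperature with biotinylated H3(1-18)K9me3 peptide (50 nM) in PBS pH 7.4, 0.01% Tween-20, then compound added for 30 min. AlphaScreen streptavidin donor/nickel chelate acceptor beads (10 ug/mL final), 30 min dark, luminescence read.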
BAZ2B block – qHTS Assay for Inhibitors of BAZ2B | Bromodomain adjacent to zinc finger domain protein 2B (Homo sapiens), Q9UIF8 | AlphaScreen BAZ2B-H3K14Ac peptide displacement | Potency, µM (highest dose often 114 µM), without a hit: at the top dose activity change, negative = inhibition, actives largely listed as inhibitors | actives 4.4% (n = 360,000); note: potency is the fitted concentration of half-maximal effect; % is set by controls: 0 for no effect and ±100 for the full control effect; nearly all actives have a fitted effect of over 60% in size
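AlphaScreen displacement of biotin-H3(5-23)K14Ac peptide (50 nM final) from BAZ2B (50 nM final) in PBS pH 7.4, 0.01% Tween-20; complex preformed 30 min RT, then compounds (top 110 uM) 30 min RT, beads 20 min dark.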
Starred values were filed as active, the others as inactive; ? = inconclusive; . = no result given; ! = not confirmed by another sample; [ ] = dose if it differs, or a comment. Unless noted, calls come from the whole dose curve; as a rule, active = well fitted inhibition curve with a large enough effect; inconclusive = small, poorly fitted or top-dose-only effect; inactive = no such curve, though single readings can be large or run the other way.

SMILES	Six1-Eya2 blk	G9a inh	JMJD2A Tudor inh	CtBP-E1A blk	HP1b binding inh	BAZ2B block
CCc1ccc(OCC(=O)NNC(=S)NC(=O)C2CCCCC2)c(Br)c1	-9.6	?	?	-5.6	8.7%	-12.4%
CCc1ccc2oc(-c3cccc(NC(=O)c4ccc(-c5cccc([N+](=O)[O-])c5)o4)c3)nc2c1	.	?	-22.0%	.	17.9%	?
O=C1C(=Cc2ccco2)C(=O)c2ccccc21	-6.8	12.6µM*	?	-2.7	-15.6%	?
CCOC(=O)C(C(=O)OCC)C(C)(C)/C(C)=N\Nc1ccc([N+](=O)[O-])cc1[N+](=O)[O-]	?	?	31.6µM*	0.8	35.5µM*	10µM*
COC(=O)c1ccc2c(c1O)C(=O)c1ccccc1C2=O	?	12.6µM*	?	?	-17.6%	?
Cc1n[nH]c(=S)n1/N=C/c1ccc(OCc2ccc(Cl)cc2)cc1	-0.8	?	-20.8%	-1.6	31.7%	2.6%
O=C(CN1CCN(c2ccc(F)cc2)CC1)Nc1ccccc1[N+](=O)[O-]	-9.4	-4.3%	?	-2.2	50.1µM*	?
COCCNc1nc2nonc2nc1N1C[C@H]2CC[C@H]1C2	7.6	79.4µM*	7.2%	-1.5	36.9%	3.9%
COc1ccc(-c2nn(-c3cccc([N+](=O)[O-])c3)c3c2cnc2cc4c(cc23)OCO4)cc1	.	?	-30.1%	.	170.7%	-6.9%
Cn1c(=O)c2sccc2n2c(CCC(=O)N3CCN(c4ccc(F)cc4)CC3)nnc12	.	-15.9%[59 µM]	3.8%	.	18.2%	-0.7%
COc1cc(/C=C2\C(=N)N3N=C(C)SC3=NC2=O)cc(OC)c1OCCOc1ccccc1C	3.5	11.7%[0.501 µM]	-26.9%	.	-6.5%	-8.7%
Nc1nc(SCC(=O)C23CC4CC(CC(C4)C2)C3)n[nH]1	-2.6	35.5µM*	-17.3%	1.9	30.5%	0.5%
CNc1ccc(S(=O)(=O)NCC(=O)OC(C)C(=O)N(C)Cc2ccccc2)cc1[N+](=O)[O-] (configuration not stated)	-4.6	1.0%[12.7 µM]	-25.2%	.	10.3%	-4.7%
Cc1ccc(-c2csc3ncnc(SCc4ccc(C(=O)O)cc4)c23)cc1	-16.7	.	?	2.5	17.4%	50.1µM*
Cc1cccc(CCNC(=O)Cn2ncc3c(=O)oc4ccccc4c32)c1	.	-27.6%[59 µM]	-22.0%	.	36.4%	.
CCCN1CNc2c(c(=O)[nH]c(=S)n2CCC(C)(C)C)C1	.	.	-5.4%	.	15.0%	.
O=C(NCc1ccco1)c1ccc(S(=O)(=O)N2CCCCC2)cc1	4.3	-1.2%	-10.2%	.	28.8%	-11.1%
O=C(NC(=S)Nc1ccccn1)c1ccco1	-28.7	-7.3%	?	-26.0	21.8%	2.1%
O=C(CCC(=O)N/N=C/c1cc(Cl)cc(Cl)c1O)NCc1ccccc1	?	.	28.2µM*	-29.1	-2.1%	5.2%
c1ccc(CCNc2ccccc2)cc1	.	?	.	.	.	56.2µM*
Cc1cc(NC(=S)Nc2cccc3ccccc23)n[nH]1	-1.5	1.12µM*	-23.0%	16.4	-14.0%	-24.7%
COc1ccc(NC(=S)Nc2cccc3cnccc23)cc1	-3.4	25.1µM*	-32.9%	0.0	-18.8%	-36.7%
COC(=O)c1ccc(Cn2ncc3c4sc(C)cc4n(C)c3c2=O)cc1	.	.	-15.8%	.	.	.
CCOc1ccc(C2c3c(oc4cc(C)c(C)cc4c3=O)C(=O)N2CCCN(C)C)cc1OC (configuration not stated)	-0.1	50.1µM*	-18.3%	3.8	19.3%	-4.9%
Cc1ccc(N(C)S(=O)(=O)c2nnc(NC(=O)c3ccco3)s2)cc1	-0.8	3.98µM*!	?	-6.1	53.3%	?
O=C(NC(=S)NCCCN1CCOCC1)c1ccco1	5.2	39.8µM*	-7.6%	3.0	23.8%	-17.7%
